# SW480 rerep = A quantitative high throughput screen for small molecules that induce DNA re-replication in SW480 colon adenocarcinoma cells. AID 624297, 2012. SW480 DNA re-replication, Hoechst DNA content imaging, 48 h. actives 1.8% (n = 340,000). Potency, µM (highest dose often 46.1 µM), without a hit: top-dose re-replication activation, usual class: activators; also: % of control where 0% means no effect; nearly all actives have a fitted effect of over 55% in size
#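 Readout is total intensity of Hoechst-stained nuclei, excited at 405 nm and collected at 500-530 nm. Compound treatment lasted 48 hr at 37 C in 5% CO2 before staining.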
# AT treatment = qHTS Assay for Identifying a Potential Treatment of Ataxia-Telangiectasia | F2112 A-T fibroblasts, KAP-1 phosphorylation AlphaLISA; neocarzinostatin DNA damage 30 min before lysis | Potency, µM (doses to about 57.5 µM), without a hit: at the top dose activation, actives largely listed as activators | actives 0.19% (n = 320,000); also: % of control where 0% means no effect; nearly all actives have a fitted effect of over 45% in size
#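 ATM-like activity read as KAP-1 phosphorylation via AlphaLISA donor/acceptor antibody pairs after lysis and 6 hr at 25C. Cells were ATM-null patient fibroblasts (F2112, hTERT), dosed 60 min, then exposed to the DSB inducer NCS for 30 min.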
# ELG1 genotoxic = qHTS screen for small molecules that induce genotoxicity in human embryonic kidney (HEK293T) cells expressing luciferase-tagged ELG1; actives 1.3% (n = 330,000); Potency, µM (highest dose often 46 µM), without a hit: top-dose activity change, positive = activation, hits mostly activators; HEK293T ELG1-luciferase reporter, luminescence, 16 h; also: % of control where 0% means no effect; nearly all actives have a fitted effect of over 60% in size
#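 Reporter readout depends on ELG1 protein level, which increases with genetic stress. After 16 hr compound exposure at 37 °C, luciferase activity was quantified using ONE-Glo.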
# ELG1 DNA repair = qHTS screen for small molecules that inhibit ELG1-dependent DNA repair in human embryonic kidney (HEK293T) cells expressing luciferase-tagged ELG1; AID 504467, 2011; actives 2.3% (n = 330,000); HEK293T ELG1-luciferase reporter, luminescence, 16 h; DNA damage induced by 5-fluorouridine; Potency, µM (series often up to 46.1 µM), for the others: top-dose activity change, negative = inhibition, hits mostly inhibitors; also: % is scaled to controls: 0 for no effect and ±100 for the full control effect; nearly all actives have a fitted effect of over 55% in size
#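 Reporter activity after DNA damage by 5-fluorouridine is monitored. Compound-treated cells incubate 16 hr at 37 °C, then ONE-Glo is added for 30 min before luminescence reading.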
# MCF10A rerep = A quantitative high throughput screen for small molecules that induce DNA re-replication in MCF 10a normal breast cells; MCF 10A DNA re-replication, Hoechst nuclear intensity, 48 h; Potency, µM (titrated, usually from 46.1 µM), for the others: at the top dose activity, positive = re-replication, actives largely listed as activators; actives 2.9% (n = 350,000); AID 624296, 2012; also: % of control where 0% means no effect; nearly all actives have a fitted effect of over 50% in size
# p53 reactivation = qHTS assay for re-activators of p53 using a Luc reporter; H1299 p53-A138V BP100-luciferase reporter, luminescence, 24 h; actives 0.063% (n = 320,000); Potency, µM (titrated, usually from 92.2 µM), without a hit: at the highest dose activity change, positive = activation, most hits filed as activators; also: % of control where 0% means no effect; nearly all actives have a fitted effect of over 45% in size
#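 H1299 (p53-null), stable ts p53-A138V + BP100-Luc; 1000 cells/well, Opti-MEM/10% FBS; cpd 4 pt, 1:5; 24 h, 37 deg C, 5% CO2; detection reagent 10 min RT; luminescence.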
# * marks the source's active call; other numbers are inactive results; ? = inconclusive; . = no result shown; ! = not confirmed by another sample; [ ] = another dose, or the depositor's remark. Rows were chosen to be rich in hits. Some 7.1% of all compounds tested hit in one or more screens of this group. Calls follow the shape of the dose curve; as a rule, active = well fitted curve in the direction sought with a large enough effect; inconclusive = small, poorly fitted or top-dose-only effect, or another doubt; inactive = no such curve, though single readings can be large; an effect the other way counts as inactive or inconclusive. Potency is read from the fitted curve at half-maximal effect.
SMILES,SW480 rerep,AT treatment,ELG1 genotoxic,ELG1 DNA repair,MCF10A rerep,p53 reactivation
OCCNc1c2ccccc2nc2c(F)c(F)c(F)c(F)c12,13µM*,-2%,-18%,?,?,?
CCN1CCN(Cc2ccc(NC(=O)c3ccc(C)c(NC(=O)c4nccn4C)c3)cc2C(F)(F)F)CC1,-1%[9.22 µM],-5%,-2%,-5%,-7%,?
CN(C)c1nc(N)c2ncc(=S)[nH]c2n1,?,-8%,?,4%,29µM*,2%
CN(C(=O)CCl)C1CCCc2ccccc21 (stereo unspecified),2.3µM*,7%,10%,4%,?,-10%
COc1cc(/C=N/NC(=O)c2cncc(Br)c2)cc([N+](=O)[O-])c1O,4.1µM*,0%,4%,?,1%,20%
COc1ccccc1-n1c(SC(C)C(=O)NCC2CCCO2)nc2cc(Cl)ccc2c1=O (stereo unspecified),-4%,2%,-1%,-9%,1%,-8%
COc1ccc(-c2ccc3c(N)c(C(=O)NC(C)C)sc3n2)cc1OC,18µM*,?,2%,-22%,18µM*,-2%
Cc1ccccc1C(=O)N1CCc2ccccc2C1,-1%,4%,0%,6%,16µM*,7%
COc1ccc(/C=C(\C#N)c2nc3ccc(C)cc3[nH]2)cc1Oc1ccc(C(F)(F)F)cc1[N+](=O)[O-],?,1%,?,?,23µM*,8%
COc1ccccc1C1CC(=O)Nc2cc3c(cc21)OCCO3 (stereo unspecified),2.1µM*,.,4%,9%,3.7µM*,15%
C=C(NC(=O)C(=C)NC(=O)c1csc(C2=NC3c4csc(n4)C4NC(=O)c5csc(n5)C(C(C)(O)C(C)O)NC(=O)C5CSC(=N5)/C(=C/C)NC(=O)C(C(C)O)NC(=O)c5csc(n5)C3(CC2)NC(=O)C(C)NC(=O)C(=C)NC(=O)C(=C)NC(=O)C(C(C)C)NC2C=Cc3c(C(C)O)cc(nc3C2O)C(=O)OC4C)n1)C(N)=O (stereo unspecified),1.2µM*,.,.,.,?,.
CCc1ccc(/C=N/NC(=O)c2cc(-c3ccncc3)nc3ccccc23)s1,3.7µM*,-5%,-2%,?,1µM*,8%
CCCCNC(=O)O[C@H]1C[C@@H]2CCN3C(=O)CCC[C@H]([C@H]1Cc1ccccc1)[C@H]23,-3%,5%,0%,-8%,9%,10%
O=C(COC(=O)c1cc(S(=O)(=O)N2CCOCC2)ccc1Cl)Nc1ccccc1Cl,-2%,-4%,-1%,-7%,0%,-9%
O=C(Nc1cccc(O)c1)c1cc(-c2ccccc2Cl)on1,2%,5%,?,?,15%,?
CC1(c2nnc(-c3ccncc3)o2)CC(c2ccc(Cl)cc2)=NO1 (stereo unspecified),-8%,.,.,.,9.2µM*,.
Cc1ccc(NC2CCCN(C(=O)c3ccnc(Cl)c3)C2)cc1C (stereo unspecified),-28%,-6%,1%,-2%,1%,-9%
CN(C)/C=C/C(=O)c1ccc2noc(-c3ccccc3)c2c1,25%,0%,-9%,23µM*,21µM*,-1%
CN(C)C(=O)c1c(NC(=O)c2ccccc2)sc2c1CCC2,-1%,7%,2%,-1%,-2%,-22%
CCn1c(C(=O)N2CCc3ccccc3C2)cc2oc3ccccc3c21,1%,7%,-6%,?,16µM*,7%
CC[C@]12c3[nH]c4ccc(Cl)cc4c3CCN1C(=O)[C@@H](CC(=O)NCCCN(C)C)C[C@@H]2C(=O)N1CCN(C(=O)c2ccco2)CC1,-33%,2%,1%,24%,-2%,7%
Cc1ccccc1CSc1nc2ccccc2c(=O)n1C,-7%,14%,-1%,5%,-2%,-1%
COc1ccc(S(=O)(=O)Nc2c(F)cccc2F)cc1,-8%,4%,0%,0%,-32%,-4%
COc1ccc(OC)c(C2=NOC(C(=O)NCc3ccco3)C2)c1 (stereo unspecified),?,.,3%,-12%,13µM*,-1%
C[C@@H]1CN([C@H](C)CO)C(=O)Cc2cc(NC(=O)CCC(F)(F)F)ccc2O[C@@H]1CN(C)S(=O)(=O)c1ccccc1,-62%[9.22 µM],.,.,.,-16%,.
SMILES,SW480 rerep,AT treatment,ELG1 genotoxic,ELG1 DNA repair,MCF10A rerep,p53 reactivation
COc1ccc(CNCC(=O)Nc2ccccc2-n2cccc2)cc1,21µM*,-4%,-1%,-14%,?,-4%
COc1ccc(N2CCN(C(=O)c3ccc(CS(=O)(=O)c4ccccc4C)o3)CC2)cc1,9%,14%,-5%,?,12%,.
O=C(CCl)N(Cc1ccccc1)c1ccccc1,5.8µM*,1%,14%,-25%,16µM*,-9%
CC1(C)CC(=O)c2c(O)cc(OCC(=O)Nc3ccc(CCO)cc3)cc2O1,-7%,-15%,1%,?,21%,7%
C/C(=N\NC(=O)C(=O)Nc1cc(C)ccc1C)c1ccncc1,5%,-7%,0%,0%,9%,-2%
C(=NOCc1ccccc1)c1cccnc1,0%,.,.,.,3%,.
CCOC(=O)Cc1nc2ccccc2[nH]1,2µM*,3%,-3%,-10%,5µM*,9%
Nc1nc(CN2CCCCCC2)nc(Nc2ccccc2)n1,-6%,3%,2%,4%,10%,7%
CCOc1cc(/C=N/NC(=O)CSc2cccc3cccnc23)ccc1O,12%,6%,-6%,?,?,-7%
CCOC(=O)c1nn(-c2ccc(C)c(C)c2)cc1O,-10%,1%,6.5µM*,?,-4%,?
Cc1cc(SCc2ccc(Br)cc2)nc(=O)[nH]1,-18%,15%,3%[9.26 µM],?,0%,7%
COc1ccc2c(c1)NC(c1ccc(N(C)C)cc1)c1cccn1-2 (stereo unspecified),18µM*,?,-9%,?,?,1%
O=C1OCC2=C1C(c1ccc(F)cc1)c1cc3c(cc1N2)OCCO3 (stereo unspecified),0.1µM*,-3%,27%,-5%,?,-4%
O=c1nc(N/N=C/c2ccccn2)cn[nH]1,?,10%,13%,?,17%,17%
